The supplement of paper PMC11150407
“And” between values parts separate entries of the source, which are not always exact repeats. Identical values can stand only once. In all, about 2,100 compounds went through this assay and about 180 (8.6%) showed an effect of 50% or more. The full list was thinned out, with strong results kept by preference.

Test system: MOLM1 and UCSD/AML1 (averaged)
Experiment: cell viability relative to DMSO control (POC); higher = less growth inhibition
Details: 1 µM; 72 h
Experimental: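 Primary viability screen in the 3q26 EVI1-high AML cell lines MOLM1 and UCSD/AML1 (1.5e3 cells/well, 384-well), compounds at 1 uM for 72 h. ATP CellTiter-Glo read-out given as percent of viable cells over DMSO control (POC), averaged over duplicates. DMSO was the negative control and 5 uM etoposide the positive control. This mapping covers the MicroSource Spectrum and Selleck anticancer libraries (drug names).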

Compound	cell viability
O=c1c(O)c(-c2ccccc2)oc2cccc(O)c12	93.1%
CCC(CCC(C)C1CCC2C3CCC4CC(O)CCC4(C)C3CCC12C)C(C)C (stereo unspecified)	89.6%
C=C1C(N)CC2CC1C2(C)C (stereo not drawn) [3-AMINO-beta-PINENE]	96.3%
CC(C)[C@@H]1CC[C@@H](C)CC1=O	102%
CC(=O)O[C@H]1C(=O)[C@@]2(C)[C@H]([C@H](OC(=O)c3ccccc3)[C@]3(O)C[C@H](OC(=O)[C@H](O)[C@@H](NC(=O)c4ccccc4)c4ccccc4)C(C)=C1C3(C)C)[C@]1(OC(C)=O)CO[C@@H]1C[C@@H]2O	11.7%
CC(=O)O[C@@]12CO[C@@H]1C[C@H](O)[C@@]1(C)C(=O)[C@H](O)C3=C(C)[C@@H](OC(=O)[C@H](O)[C@@H](NC(=O)OC(C)(C)C)c4ccccc4)C[C@@](O)([C@@H](OC(=O)c4ccccc4)[C@H]21)C3(C)C [Docetaxel (Taxotere)]	14.7%
CC(=O)O[C@H]1C(=O)[C@@]2(C)[C@H]([C@H](OC(=O)c3ccccc3)[C@]3(O)C[C@H](OC(=O)[C@H](O)[C@@H](NC(=O)c4ccccc4)c4ccccc4)C(C)=C1C3(C)C)[C@]1(OC(C)=O)CO[C@@H]1C[C@@H]2O [Paclitaxel (Taxol)]	12.3%
COc1nc(C)cnc1NS(=O)(=O)c1cccnc1-c1ccc(-c2nnco2)cc1 [Zibotentan (ZD4054)]	71.2%
Nc1nccc(Oc2ccc(NC(=O)c3c[nH]cc(-c4ccc(F)cc4)c3=O)cc2F)c1Cl	83.2%
O=C1c2ccccc2C(=O)c2c(O)c(O)cc(O)c21	83.8%
O=c1c(O)c(-c2ccccc2)oc2cc(O)ccc12	107%
CC1(C)CC[C@]2(C(=O)O)CC[C@]3(C)C(=CC[C@@H]4[C@@]5(C)CC[C@H](O)[C@@](C)(CO)[C@@H]5CC[C@]43C)[C@@H]2C1	89.4%
COc1ccc(C(C)=O)c(OC)c1	91.5%
COC(=O)c1c(C)cc(OC(=O)c2c(C)cc(O)c(C=O)c2O)c(C)c1O	100%
O=C(NCCCNc1nc(Nc2cccc(NC(=O)N3CCCC3)c2)ncc1I)c1cccs1	47.6%
C#CC1(O)CC[C@H]2[C@@H]3CCC4=CC(=O)CC[C@@H]4[C@H]3CC[C@@]21CC (mixture of isomers)	69.3%
C[C@@H]1CC[C@H]2C(C)(C)[C@H]3C[C@@]12CC[C@@]3(C)O	105%
COc1cc2ccc(=O)oc2c(OC)c1OC	110%
CCCCCCCCCCCCCCC(C(=O)O)C(O)(CC(=O)OC)C(=O)O (stereo unspecified)	87.8%
CN1CCN(c2ccc3nc(-c4c(N)c5c(F)cccc5[nH]c4=O)[nH]c3c2)CC1 [Dovitinib (TKI-258)]	26.7%
COc1cc2c(cc1OC)-c1cc3ccc(OC)c(OC)c3c[n+]1CC2	95.7% and 88.9%

Compound	cell viability
CC(=O)O[C@@H]1CC2C(C)(C)[C@H](O)CC[C@]2(C)C2CC[C@@]3(C)[C@H](c4ccoc4)OC(=O)C4OC43[C@@]21C (stereo partly drawn) [alpha-DIHYDROGEDUNOL]	123%
COc1ccc(-c2coc3c(O)c(OC)ccc3c2=O)cc1	94.6%
CNC(=O)c1ccc(C)c(-n2c(C)cc(OCc3ccc(F)cc3F)c(Br)c2=O)c1	87.5%
CO[C@H]1C[C@@H]2CC[C@@H](C)[C@@](O)(O2)C(=O)C(=O)N2CCCC[C@H]2C(=O)O[C@H]([C@H](C)C[C@@H]2CC[C@@H](OCCO)[C@H](OC)C2)CC(=O)[C@H](C)/C=C(\C)[C@@H](O)[C@@H](OC)C(=O)[C@H](C)C[C@H](C)/C=C/C=C/C=C/1C [Everolimus (RAD001)]	50.2%
C=CC[C@@H]1/C=C(\C)C[C@H](C)C[C@H](OC)[C@H]2O[C@@](O)(C(=O)C(=O)N3CCCC[C@H]3C(=O)O[C@H](/C(C)=C/[C@@H]3CC[C@@H](O)[C@H](OC)C3)[C@H](C)[C@@H](O)CC1=O)[C@H](C)C[C@@H]2OC	85.3%
CO[C@H]1C[C@@H]2CC[C@@H](C)[C@@](O)(O2)C(=O)C(=O)N2CCCC[C@H]2C(=O)O[C@H]([C@H](C)C[C@@H]2CC[C@@H](O)[C@H](OC)C2)CC(=O)[C@H](C)/C=C(\C)[C@@H](O)[C@@H](OC)C(=O)[C@H](C)C[C@H](C)/C=C/C=C/C=C/1C [Rapamycin (Sirolimus)]	41.5%
CO[C@H]1C[C@@H]2CC[C@@H](C)[C@@](O)(O2)C(=O)C(=O)N2CCCC[C@H]2C(=O)O[C@H]([C@H](C)C[C@@H]2CC[C@@H](O)[C@H](OC)C2)CC(=O)[C@H](C)/C=C(\C)[C@@H](O)[C@@H](OC)C(=O)[C@H](C)C[C@H](C)/C=C/C=C/C=C/1C	44%
CO[C@H]1C[C@@H]2CC[C@@H](C)[C@@](O)(O2)C(=O)C(=O)N2CCCC[C@H]2C(=O)O[C@H]([C@H](C)C[C@@H]2CC[C@@H](OC(=O)C(C)(CO)CO)[C@H](OC)C2)CC(=O)[C@H](C)/C=C(\C)[C@@H](O)[C@@H](OC)C(=O)[C@H](C)C[C@H](C)/C=C/C=C/C=C/1C	11%
O=c1cc(-c2cccc3c2Sc2ccccc2S3)oc(N2CCOCC2)c1	69.4%
O=C(O)CCCCCCCCCCCC[C@@H]1C=CCC1	93.9%
CS(=O)(=O)CCCCN=C=S	84.4%
COc1ccc(-c2oc3cc(OC)c(OC)c(OC)c3c(=O)c2OC)cc1OC	101%
CC(=O)OCC(=O)[C@@]1(O)CCC2C3CCC4=CC(=O)C=C[C@]4(C)[C@@]3(F)[C@@H](O)C[C@@]21C (stereo partly specified)	78.1%
Cc1nc(N)sc1-c1ccnc(Nc2ccc(N3CCOCC3)cc2)n1	46.7%
N#CCNC(=O)c1ccc(-c2ccnc(Nc3ccc(N4CCOCC4)cc3)n2)cc1 [Momelotinib (CYT387)]	51.4%
O=C(O)c1ccccc1	98.9%
CC(CCC(=O)O)[C@H]1CCC2C3C[C@H](O)[C@@H]4C[C@H](O)CC[C@]4(C)C3CC[C@@]21C (stereo partly drawn) [alpha-HYDROXYDEOXYCHOLIC ACID]	107%
CC(C)(C)c1cnc(CSc2cnc(NC(=O)C3CCNCC3)s2)o1	2.81%
Cc1cc(/C=C/c2ccc3cc(N(C)C)ccc3[n+]2C)c(C)n1-c1ccccc1	29.3%
C[C@@H]1CC[C@@]23CCC4(C)[C@@](C=CC5[C@@]6(C)CC[C@H](O)C(C)(C)C6CC[C@]54C)(OC2=O)C3[C@H]1C (stereo partly specified)	90.8%
